# Reference: PubChem BioAssay (NCI)
# The panel holds about 83,000 compounds, 20% with a hit somewhere; the sample as a whole holds those more often.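 Cell lines were cultured in 96-well plates, exposed to a single compound concentration, and assessed for percent growth 48 hours later.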 Unmarked numbers belong to inactive results. The source made the active and inactive calls. The calls were made as follows: active = growth percent below 10; inactive = the rest.
# Key:
# Experiment in all cases: NCI-60 one-dose screen, 48 h (100 = growth as untreated, 0 = no growth, -100 = all killed)
# Conditions in all cases: 10 µM unless noted
# [1] = tested on: HT29 colon
# [2] = tested on: SNB-75 CNS
# [3] = tested on: SNB-19 CNS
# [4] = tested on: U251 CNS
# [5] = tested on: PC-3 prostate
# [6] = tested on: SK-MEL-5 melanoma
# [7] = tested on: UACC-62 melanoma
# [8] = tested on: LOX IMVI melanoma
# [9] = tested on: SK-MEL-28 melanoma
SMILES,growth [1],growth [2],growth [3],growth [4],growth [5],growth [6],growth [7],growth [8],growth [9]
O=C1CNC(c2ccccc2)c2cc(Cl)ccc2N1 (stereo not given),80.4%,85.6%,96.6%,105%,99.3%,101%,93.4%,96.3%,116%
O=C(c1cccc(O)c1O)c1cn(Cc2ccc(F)cc2)c2cccc(O)c12,94.5%,55.3%,37.3%,31%,39.2%,25.4%,9.18% (active),29.3%,39.2%
Cc1ccc(S(=O)(=O)F)cc1C(=O)O,100%,,97.5%,,110%,102%,109%,102%,110%
CC(=O)O[C@H](C[C@H](C(C)C)N(C)C(=O)[C@@H](NC(=O)[C@H]1CCCCN1C)C(C)(C)C)c1nc(C(=O)N[C@@H](Cc2ccccc2)C[C@H](C)C(=O)O)cs1,1.32% (active),17%,23.4%,11.1%,25.1%,-50.6% (active),26.2%,14.3%,52.6%
C/C(CC(C)(C)N1CC1)=N\NC(=O)Nc1cccc2ccccc12,38.6%,58.8%,63.5%,57.3%,64.4%,72.3%,68.4%,46.1%,
CCOC(=O)[C@@H](C)C[C@H](Cc1ccccc1)NC(=O)c1nc([C@@H](C[C@H](C(C)C)N(C)C(=O)[C@@H](NC(=O)[C@H]2CCCCN2C)C(C)C)OC(C)=O)sc1CCOCc1ccccc1,-50.7% (active),-11.2% (active),4.69% (active),-32.4% (active),5.66% (active),-39.7% (active),4.15% (active),-54.4% (active),-23.7% (active)
CN(C)C(=O)Oc1ccc(Br)cc1,109%,89%,107%,,97.1%,98.8%,113%,96.4%,104%
COc1ccc([As]=[As]c2ccc(OC)c(NCS(=O)(=O)O)c2)cc1NCS(=O)(=O)O (stereo not given),39.8%,36.9%,0.15% (active),-43% (active),32.5%,1.61% (active),17%,5.45% (active),0.0807% (active)
Clc1cccc(NCOOC2(OOCNc3cccc(Cl)c3)CCCCC2)c1,74.5%,,90.2%,61.4%,77.6%,71.4%,34.3%,-86.1% (active),100%
O=C(N/N=C\c1ccc(N(CCCl)CCCl)cc1Cl)c1cccnc1,,86.6%,89%,65.2%,92.9%,72.6%,-40.4% (active),87.1%,98.5%
CC1=C(CCCNS(C)(=O)=O)C2=C(C)C3(CC3)[C@@](C)(O)C(=O)C2=C1,-2.04% (active),-60.6% (active),8.19% (active),1.79% (active),6.58% (active),-89.8% (active),-52.7% (active),2.21% (active),-28.4% (active)
Nc1c(F)cc(-c2nc3cc(F)ccc3[se]2)cc1Br,5.05% (active),73.4%,94.5%,87.5%,66.4%,50%,47.5%,90.1%,106%
O=C(Nc1ccc([As]=[As]c2ccc(NC(=O)c3ccccc3)cc2)cc1)c1ccccc1 (stereo not given),-35.7% (active),-97% (active),,-78.6% (active),-86.2% (active),,,-52.2% (active),-94% (active)
O=C([O][Hg][CH2]C1OCCOC1[CH2][Hg][O]C(=O)c1ccccc1)c1ccccc1 (stereo not given),83.6%,92.5%,105%,43%,70.5%,93.1%,106%,-92.7% (active),-96.7% (active)
C[C@@]12CC[C@@H](O)C[C@@H]1CC[C@H]1[C@H]2CC[C@@]2(C)[C@H](c3ccc(=O)oc3)CC[C@@]12O,-67.5% (active),-85% (active),-99.8% (active),-81.3% (active),-22.5% (active),-68.6% (active),-71% (active),-74.9% (active),-43% (active)
COc1cc(C=Nc2cccc(C(=O)O)c2)ccc1N(CCCl)CCCl,98.1%,101%,102%,,101%,98.7%,96.7%,101%,103%
CC(C)(C)C(=O)OCOP(=O)(NCc1ccccc1)C1CCCN(O)C1=O (stereo not given),21.5%,70.6%,37.9%,13.8%,67.7%,31.2%,19.5%,51.9%,17%
O=C(N/N=C/c1ccc(N(CCCl)CCCl)cc1)c1cccc2ccccc12,39.4%,76.7%,80.6%,60.9%,61.5%,70.6%,46.5%,61.3%,83%
COc1cc([C@@H]2c3cc4c(cc3[C@H](OC(C)=O)[C@H]3COC(=O)[C@H]23)OCO4)cc(OC)c1OC,5.66% (active),41.4%,39.4%,,30.2%,-17.6% (active),43.2%,18.7%,64.3%
COc1cc(/C=C\c2cc(OC)c(OC)c(OC)c2)cc(N/C=C\C(=O)c2cc(OC)c(OC)c(OC)c2)c1OC,3.93% (active),-6.67% (active),43.4%,31%,21.1%,5.18% (active),16.8%,28.6%,
COC(=O)[C@@H](C)C[C@H](Cc1ccccc1)NC(=O)c1csc([C@@H](C[C@H](C(C)C)N(C)C(=O)[C@H](C)NC(=O)[C@H]2CCCN2C)OC(C)=O)n1,11.5%,30.7%,51%,24.8%,36.4%,22.3%,45.6%,38.4%,70.1%
CC(=O)O[C@@H]1CC[C@]2(C)[C@H]3CC[C@]4(C)C(=O)CC[C@H]4[C@@H]3C[C@@H]3SC(N)=N[C@@]32C1,10.2%,73.2%,54.7%,37%,71%,32.5%,38.2%,66.3%,
